Here are results for 57 compounds from PubChem BioAssay AID686979 (National Center for Advancing Translational Sciences (NCATS), 2013).

Out of some 420,000 compounds screened, about 50,000 (12%) were called active. Roughly 26% stayed inconclusive and do not appear here. This excerpt belongs to a sample that is enriched for actives. Values without a mark were called inactive. Calls come from the whole dose curve; as a rule, active = well fitted inhibition curve with a large enough effect; inconclusive = small, poorly fitted or top-dose-only effect; inactive = flat fitted curve, though single readings scatter.
% is set by controls: 0 for no effect and ±100 for the full control effect; potency is the fitted concentration of half-maximal effect.

The nature of the assay: qHTS for Inhibitors of human tyrosyl-DNA phosphodiesterase 1 (TDP1): qHTS in cells in presence of CPT. Note: nearly all actives have a fitted effect of over 55% in size. The settings on record: chicken DT40 Tdp1-/-;hTDP1 cells + 20 nM CPT, ATP luminescence, 48 h; series mostly up to 46.2 µM; activity change, negative = growth inhibition: at the top concentration. Summed up:
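Chicken DT40 Tdp1-/- cells complemented with human TDP1, 400 cells/well, exposed to compounds plus 20 nM camptothecin for at least 48 h at 37 C; viability read as ATP content by CellTiter-Glo luminescence.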
On to `Oc1ccc(CNc2ccccc2O)cc1`, for which the Potency was 25.9 µM (active).
Turning to `CSc1ncnc2c1ncn2CC(=O)C1CCC2C3CCC4=CC(=O)CCC4(C)C3CCC12C` (configuration not stated), the Potency is 5.8 µM (active).
Same read-out and setting: in the case of `O=C(Nc1ccc(Br)c2cccnc12)c1ccc(Cn2cc([N+](=O)[O-])cn2)o1` it was 16.4 µM (active).
Consider `O=C(CSc1nc2ccccc2c(=O)n1-c1ccc(F)cc1)NC1CC1`, for which the “activity change, negative = growth inhibition” value is -14.4%.
For `COc1ccc(CNC(=O)Cn2nnc(-c3ccc(S(C)(=O)=O)cc3)n2)cc1`, the “activity change, negative = growth inhibition” value is 1.87%.
As to `COc1ccc(-c2cc(C(F)(F)F)nc(S(C)(=O)=O)n2)cc1OC`, the Potency was 2.06 µM (active).
Take `CCNC(=O)c1ccc(OCC(=O)Nc2ccc(F)cc2)c(OC)c1`: the “activity change, negative = growth inhibition” value was 0.955%.
Take `CCN(CC)c1ccc(NC(=O)c2ccc(Cl)nc2)cc1`: the Potency is 2.91 µM (active).
With `COc1cc2c(cc1OC)C(C)N(S(=O)(=O)c1cnc(Cl)c(Cl)c1)CC2` (configuration not stated), the “activity change, negative = growth inhibition” value is -112%.
Take `CCOC(=O)C1=C(COC(=O)[C@H](C)NS(=O)(=O)c2ccccc2F)NC(=O)NC1C` (some centres not stated): the “activity change, negative = growth inhibition” value is -18.8%.
Regarding `COc1ccc(-c2ccc3[nH]c4c(c3c2)CCN2C[C@H]3[C@H](C)ON(C)[C@H]3C[C@@H]42)cc1`, the Potency is 20.6 µM (active).
On to `Oc1ccc2ccccc2c1N=Nc1nccs1`, for which the Potency was 1.16 µM (active).
`CCN1C(=NCc2ccc(OC)cc2)N[C@@H](CCc2ccccc2)[C@H](C(=O)NCc2ccc(OC)cc2)[C@H]1C`: the Potency was 18.4 µM (active).
`FC(F)(F)c1nc(-c2ccccc2)ncc1-c1nnnn1-c1ccccc1`: the Potency is 20.6 µM (active).
`COc1ccc(CCNC(=O)Cc2ccc(C)cc2)cc1OC`: the “activity change, negative = growth inhibition” value is -25.1%.
On the same count and under the same terms, in the case of `CCOc1ccc(-n2nc3ccc(NC(=O)c4ccc(OC)c(Cl)c4)cc3n2)cc1` it was -28.6%; in that of `CCOc1ccc(N(C)S(=O)(=O)c2cnc[nH]2)cc1`, 0.234%; in that of `CCc1ccc(NC(=O)Cn2nc(C)c([N+](=O)[O-])c2C)cc1`, -26%.
In the case of `CC1(C(=O)NCc2ccc3c(c2)OCO3)CCN1C(=O)Cc1cccs1` (configuration not stated), the “activity change, negative = growth inhibition” value was 2.42%.
The same measure, in the same setting: for `CCn1cc(/C=C(\NC(=O)c2cc(OC)c(OC)c(OC)c2)C(=O)N2CCN(C)CC2)c2ccccc21` the value was -20.7%; for `CCOc1ccc(C(=O)Nc2ccc(S(=O)(=O)Nc3cc(C)on3)cc2)cc1`, -18.4%; for `CC(C)NC(=O)C(c1ccc(F)cc1)N(C(=O)CCC(=O)Nc1ccccn1)c1ccccc1F` (configuration not stated), 3.64%.
Still for that read-out and setting: in the case of `Cc1sc(NC(=O)C2=COCCO2)c(C#N)c1C` it was -13.9%; in that of `O=C(Nc1nnc(C2CC(=O)N(c3ccc(Cl)cc3)C2)s1)c1ccco1` (configuration not stated), -24%; in that of `CCc1nnc(NS(=O)(=O)c2ccc(NS(=O)(=O)c3ccccc3)cc2)s1`, -14.8%.
Regarding `O=C(CSc1nc2ccc(Nc3nc(N4CCOCC4)nc(N4CCOCC4)n3)cc2s1)NCc1ccco1`, the Potency was 25.9 µM (active).
With `CN(C)CCn1c2c(c(SCC(=O)Nc3ccccc3C(F)(F)F)nc1=O)CCCC2`, the “activity change, negative = growth inhibition” value is -2.77%.
The same measure, in the same setting: in the case of `Cc1cccc(NC(=O)CSc2nc3c(c(=O)[nH]2)CCCC3)c1C` it was -21.3%.
Turning to `COc1cccc(C(NC(C)=O)c2nc(-c3cnc4ccccc4c3)cs2)c1` (configuration not stated), the “activity change, negative = growth inhibition” value is -3%.
For `COC(=O)COc1ccc2c(=O)c(Oc3ccccc3Br)coc2c1`, the “activity change, negative = growth inhibition” value is 9.84%.
On the same count and under the same terms, for `COC(=O)c1ccc(/C=N/OCC(=O)Nc2cc(F)ccc2F)cc1` the value was 11.8%.
Take `COC(=O)C1=CN(Cc2ccc(OC)cc2)C=C(C(=O)OC)C1c1ccc(O)c(OC)c1`: the “activity change, negative = growth inhibition” value is -10.8%.
In the case of `CCOc1ccc(CNC(=O)c2cc(-c3ccc(Cl)s3)nc3ccccc23)cc1`, the Potency was 20.6 µM (active).
With `Cc1cc(NS(=O)(=O)c2ccc(NC(=O)c3cccnc3)cc2)nc(C)n1`, the “activity change, negative = growth inhibition” value was -2%.
On to `Cc1cc2c3ccccc3[nH]c(=O)n2n1`, for which the “activity change, negative = growth inhibition” value was -12%.
Turning to `COC(=O)c1cc(NC(=O)Cc2ccccc2[N+](=O)[O-])ccc1Cl`, the “activity change, negative = growth inhibition” value was -7.47%.
`O=C(CCC1CCCN(Cc2ccc(O)c(Cl)c2)C1)NCc1ccccc1F` (configuration not stated): the “activity change, negative = growth inhibition” value was -19%.
Still for that read-out and setting: for `COC(=O)N(C)C[C@@H]1OCc2cnnn2CCCC(=O)N([C@@H](C)CO)C[C@@H]1C` the value was -3.67%.
In the case of `COc1ccc(/C=C/CN2CCN(Cc3ccc(C)cc3)C(CCO)C2)cc1` (configuration not stated), the “activity change, negative = growth inhibition” value is 14.8%.
Still for that read-out and setting: for `O=C(c1cn(CC2CCCN(Cc3cc4ccccc4s3)C2)nn1)N1CCCC1` (configuration not stated) the value was 11.8%.
On to `OCC1(CCc2ccccc2)CCN(Cc2ccc3nsnc3c2)CC1`, for which the “activity change, negative = growth inhibition” value was -0.556%.
On the same count and under the same terms, for `COc1cccc(C(c2c(O)cc(C)n(Cc3ccco3)c2=O)N2CCN(c3ccccc3)CC2)c1` (configuration not stated) the value was -10.4%; for `COc1ccc2oc(=O)c(C(=O)O)cc2c1`, -20.4%.
On the same count and under the same terms, in the case of `COc1cccc(N(CC(=O)NC2CCCC2)C(=O)CCCC(=O)Nc2ccccn2)c1` it was -0.665%.
On to `CCc1cccc(CC)c1NC(=S)NCc1ccc2[nH]c(C)cc2c1`, for which the Potency was 23.1 µM (active).
Consider `CCc1nccn1S(=O)(=O)c1cc(Br)ccc1Br`, for which the “activity change, negative = growth inhibition” value is -16.5%.
Still for that read-out and setting: in the case of `CC(=O)Nc1ccc(S(=O)(=O)NC(C)C(=O)OCCOc2ccc(F)cc2)cc1` (configuration not stated) it was -20.5%.
Consider `Cc1cc(=O)oc2c(C)c(OCC(=O)NCCc3ccc(S(N)(=O)=O)cc3)ccc12`, for which the Potency result is “inactive”.
Turning to `Cc1ccn(CC(=O)N2N=C(C(F)F)CC2(O)C(F)F)n1` (configuration not stated), the “activity change, negative = growth inhibition” value was -25.3%.
As to `CCOc1ccc(-c2n[nH]c3c2C(c2ccccc2OC)N(c2ccc(Br)cc2)C3=O)cc1` (configuration not stated), the Potency is 16.4 µM (active).
On to `O=C(CCNC(=O)c1ccc(Br)cc1)NCC(c1ccco1)N1CCCCC1` (configuration not stated), for which the “activity change, negative = growth inhibition” value was -17.1%.
Regarding `COc1ccc(-n2c(-c3ccc(Cl)cc3)n[nH]c2=S)c(OC)c1`, the “activity change, negative = growth inhibition” value is 9.9%.
`CCOC(=O)N1CCN(C(c2ccnc3ccccc23)c2nnnn2-c2c(C)cccc2C)CC1` (configuration not stated): the “activity change, negative = growth inhibition” value is -13.3%.
Same read-out and setting: in the case of `Cc1cc(C)nc(NS(=O)(=O)c2ccc(NC(=O)c3cc(=O)c4ccc(C)c(C)c4o3)cc2)n1` it was -16.9%; in that of `CC1=NNC(=O)C1CCC(=O)N/N=C\c1ccc(Cl)c(Cl)c1` (configuration not stated), 1.5%.
Regarding `Cc1cc(C)c(C2C3=C(Nc4c2c(C)nn4-c2ccccn2)c2ccccc2C3=O)c(C)c1` (configuration not stated), the Potency was 13 µM (active).
With `Cc1ccc(CN2C(=O)SC(Nc3ccccc3)C2=O)cc1` (configuration not stated), the “activity change, negative = growth inhibition” value is -16.3%.
